# PubChem BioAssay
# Unmarked numbers belong to inactive results. Active and inactive are the calls of the source.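 Rule for the calls: active = thallium flux through the channel raised or lowered by more than 3 SD from vehicle-only wells, actives on both sides; inactive = the rest.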
# Experiments:
# Assay in all cases: modulators of BK channel variants, profiling panel, selectivity assay, cell-based, U2OS BacMam, thallium flux, beta subunits (AID 1259406);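 note: initial slope of Thallos dye fluorescence rise after thallium is added; log ratio against the mean of 0.3% DMSO vehicle wells on the same plate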
# [1] = tested on: F380Y; settings: at 30 µM
# [2] = tested on: F380Y/beta1; settings: at 30 µM
# [3] = tested on: F380Y/beta2Delta; settings: at 30 µM
# [4] = tested on: F380Y/beta4; settings: at 30 µM
# [5] = target: Calcium-activated potassium channel subunit alpha-1 (Homo sapiens) + Leucine-rich repeat-containing protein 26 (Homo sapiens) (UniProt Q12791+Q2I0M4); settings: F380Y/Slo1WT/gamma1, at 30 µM
# [6] = tested on: R275C; settings: at 30 µM
# [7] = tested on: R275C/beta1; settings: at 30 µM
# [8] = tested on: R275C/beta2Delta; settings: at 30 µM
# [9] = tested on: R275C/beta4; settings: at 30 µM
# [10] = tested on: R275C/Slo1WT/beta2; settings: at 30 µM
# Chain of Calcium-activated potassium channel subunit alpha-1 (Homo sapiens) + Leucine-rich repeat-containing protein 26 (Homo sapiens) (Q2I0M4 whole entry, looked up, one chain of several): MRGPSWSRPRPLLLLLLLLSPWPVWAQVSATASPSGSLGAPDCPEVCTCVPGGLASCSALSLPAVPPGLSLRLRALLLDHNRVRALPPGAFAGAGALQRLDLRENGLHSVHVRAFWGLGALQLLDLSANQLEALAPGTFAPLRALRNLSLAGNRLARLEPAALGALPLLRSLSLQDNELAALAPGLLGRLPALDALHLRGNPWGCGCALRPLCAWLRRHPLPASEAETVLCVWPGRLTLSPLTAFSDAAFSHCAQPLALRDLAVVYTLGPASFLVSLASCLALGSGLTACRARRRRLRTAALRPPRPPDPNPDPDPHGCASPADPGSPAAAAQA
Compound,log fold change Tl+ flux [1],log fold change Tl+ flux [2],log fold change Tl+ flux [3],log fold change Tl+ flux [4],log fold change Tl+ flux [5],log fold change Tl+ flux [6],log fold change Tl+ flux [7],log fold change Tl+ flux [8],log fold change Tl+ flux [9],log fold change Tl+ flux [10]
Cc1ccc(C(=O)c2c(-c3ccccc3)cc(-c3ccccc3)c3c2C(=O)CCC3)cc1,0.0109,-0.036,0.0354,-0.0286,-0.0641,0.0312,-0.0154,0.00863,-0.00364,-0.0497
COc1cccc(N2CC(=O)N(NC(=O)NC3CCCCC3)CC2=O)c1,-0.0108,-0.0266,-0.0355,-0.0285,0.0234,0.0133,-0.0377,-0.0493,-0.00116,-0.0113
CC(C)(C)NC(=O)NCCO,0.0116,-0.0332,0.0577,-0.013,-0.0499,-0.02,0.0132,-0.014,0.00214,-0.03
CCOC(=O)c1ccc(OCC#Cc2ccc(C(F)(F)F)cn2)cc1,-0.0256,-0.0209,-0.0279,-0.0657,-0.0262,-0.0775,-0.0424,-0.0497,-0.0346,-0.0412
CCOC(=O)c1nn(-c2ccc(C(C)(C)C)cc2)c(=O)c(C#N)c1C,-0.364 (active),-0.189 (active),-0.281 (active),-0.097 (active),-0.15 (active),-0.52 (active),-0.383 (active),-0.219 (active),-0.26 (active),-0.0278
Cc1ccc(C2=C(c3ccccc3)C(=O)C(c3ccccc3)=C2c2ccc(Cl)cc2)cc1,-0.00103,-0.0199,0.00394,-0.0256,0.0117,0.0143,-0.08,0.0554,-0.0334,-0.0207
CC(=NO)c1ccc2c(c1)C(C)(C)CCC2(C)C,-0.246 (active),-0.197 (active),-0.444 (active),-0.152 (active),-0.146 (active),-0.00509,0.0184,-0.00725,-0.0253,-0.0443
Cc1cc(-c2nn(C)c(=O)c3ccccc23)cc(C)c1O,0.00104,0.0146,0.00813,-0.0513,-0.0365,0.0132,0.0233,-0.0115,0.0138,-0.0205
CCOC(=O)c1sc(SC)nc1N,-0.000489,-0.00635,0.00305,0.00634,-0.00935,0.0886 (active),-0.00543,-0.0273,-0.000536,0.0235
Cc1cc(C(=O)N2CCN(c3ncccc3C#N)CC2)no1,-0.0195,0.00841,-0.0191,0.032,-0.00848,0.011,0.022,0.0483,0.00374,0.00615
O=C(Nc1ccc(F)cc1)N1CCN(Cc2ccccc2)CC1,0.0438,0.00516,0.00491,0.032,0.0285,0.0233,0.0689,-0.00966,0.0882 (active),0.000608
O=c1c(Cl)c(N2CCOCC2)cnn1-c1cnc2ccccc2n1,-0.0015,0.00611,0.0635,0.0417,0.0667,0.00311,-0.0364,0.032,-0.0173,0.0145
N=c1c(C(N)=O)cc2c(=O)n3ccccc3nc2n1Cc1ccco1,0.0339,-0.0185,0.0123,-0.019,-0.0157,0.0321,-0.0587,-0.00823,-0.00879,0.0143
Cn1c(C(F)(F)F)nnc1S(=O)(=O)Cc1ccc(-c2csnn2)cc1,0.0645,0.0098,0.0485,0.114 (active),0.00754,0.0229,-0.0587,0.0374,-0.0154,-0.0301
Oc1c(Cl)cc(Cl)cc1C=Nc1nccs1,0.115 (active),0.153 (active),0.108 (active),0.105 (active),0.0431,-0.0362,0.112 (active),0.0936 (active),0.0731,0.0241
Cc1ccc(NC(=S)NCCO)cc1,0.021,0.0481,0.0272,-0.0116,-0.000511,0.0409,-0.0306,-0.0145,0.0201,0.0248
Cc1c(C(=O)Nc2ccc(N3CCOCC3)c(Cl)c2)cnn1-c1ccc(F)cc1,-0.0177,-0.00879,-0.0427,0.0219,-0.0278,-0.00699,0.0051,-0.0229,0.0362,0.000473
CCOC(=O)c1ccc(N2CCOCC2)c(N=Cc2cc(Cl)cc(Cl)c2O)c1,0.0511,0.162 (active),0.0876,0.0975 (active),0.0345,-0.00571,0.163 (active),0.0906 (active),0.128 (active),0.0153
O=C1CSC(=S)N1N=Cc1cccnc1,0.0409,0.00585,0.0225,0.0146,0.0179,0.0256,-0.0433,0.0173,0.00843,-0.022
COCCCNC1=C(C#N)C(=O)NC(c2cccs2)S1 (stereo not given),0.041,0.00355,0.0315,-0.00136,0.0147,-0.0102,0.0346,0.0144,-0.0186,-0.0245
N#CC(NCc1ccccc1Cl)=C(C#N)NCc1c(F)cccc1Cl,-0.0652,-0.0209,-0.0204,-0.171 (active),-0.129 (active),-0.2 (active),-0.262 (active),-0.0733,-0.185 (active),0.00197
O=[N+]([O-])c1ccc(N2CCSCC2)cc1O,-0.0426,-0.0279,-0.0262,0.012,0.0289,-0.00302,-0.0429,-0.0453,-0.0292,0.0333
Cc1ccc(C(=O)CC(=CC(=C(C#N)c2ccc([N+](=O)[O-])cc2)c2ccc(C)cc2)c2ccccc2)cc1,0.00161,0.0132,-0.0182,-0.0433,-0.0481,-0.0132,-0.025,-0.0508,-0.0482,-0.0297
CCC(=NOc1ccc(C(F)(F)F)cn1)c1ccc(-c2ccccc2F)cc1,0.147 (active),-0.0225,0.0209,-0.0257,-0.0559,-0.0194,0.00871,0.0154,0.0265,-0.0112
CCOC(=O)C(C)Oc1ccc(NS(=O)(=O)c2cc(OC)ccc2OC)cc1Cl (stereo not given),-0.0459,-0.0343,-0.0957,-0.104 (active),-0.0848,-0.0618,0.0118,-0.0738,-0.0156,-0.0391
O=C1c2ccccc2C(=O)N1CNc1ccc(Oc2ccc(Cl)cc2)cc1,0.0258,0.986 (active),0.0357,0.151 (active),0.327 (active),0.06,0.443 (active),0.0194,0.104 (active),0.0127
